# Screen size: about 2,200 compounds; about 480 (22%) were called active. How the calls were made is not given here. The list is a sample of the results. Results with a measured potency or affinity are listed apart.
# Test: S. Typhimurium GFP fluorescence dose response in modified counterscreen for PhoP regulon inhibitor project (AID 1981)
# Conditions: 4 h; series mostly up to 150 µM
row,SMILES,outcome
1,COc1ccccc1N1CCN(C(=O)CSc2nc3ccccc3o2)CC1,inactive
2,O=C(O)Cn1cc(C(=O)c2ccco2)c2ccccc21,inactive
3,O=S(=O)(c1ccc(S(=O)(=O)N2CCN(C/C=C/c3ccccc3)CC2)cc1)N1CCCC1,inactive
4,NS(=O)(=O)c1ccc(Nc2nc(-c3ccc(O)cc3)cs2)cc1,inactive
5,Fc1cccc(NCc2cn3ccccc3n2)c1,inactive
6,CNc1nnc(-c2cccc(N(C)C)c2)s1,inactive
7,COC(=O)c1c(C)[nH]c(C(C)=O)c1C,inactive
8,COc1ccc2c(c1)C1C=CCC1C(c1cc3c(cc1Br)OCO3)N2 (stereo not drawn),inactive
9,COc1ccc(C(=O)N2CCc3cc(OC)c(OC)cc3C2)cc1OC,inactive
10,COc1ccc(S(=O)(=O)N2CCN(Cc3ccccc3)CC2)cc1,inactive
11,COc1ccc(C(=O)On2c(-c3ccc(Br)cc3)nc3ccccc3c2=O)cc1,inactive
12,COc1cccc(/C=N/n2c(C)nc3ccccc32)c1OC,inactive
13,CCCCn1c(N)nc2ccccc21,inactive
14,COc1ccc2c(c1)nc(N)n2Cc1ccccc1,inactive
15,CSc1nc2ccccc2n1Cc1cccc(F)c1,inactive
16,CCCn1c(N)nc2ccccc21,inactive
17,CCOc1cc(S(=O)(=O)N2CCN(CC)CC2)ccc1Cl,inactive

row,SMILES,outcome
1,CC(C)Cn1cnc2sc3c(c2c1=N)CCCC3,inactive
2,CCn1c(C)cc(=S)c2ccccc21,inactive
3,CC(C)(C)C1CCC2(CC1)Nc1cccc3cccc(c13)N2,inactive
4,Cc1ccc(C(=O)CSc2ncnc3sc4c(c23)CCCC4)cc1,inactive
5,c1ccc(Cn2nnc3c(NCc4ccc5c(c4)OCO5)nc(C4CC4)nc32)cc1,inactive
6,CCC(CC)C(=O)N1c2ccc(F)cc2CCC1C (stereo not drawn),inactive
7,Cc1nc(N2CCN(Cc3ccccc3)CC2)nc2c1C(=O)CC(C)C2 (stereo not drawn),inactive
8,Cc1cc(/C=N/NC(N)=S)c(C)n1-c1ccc(Cl)c(Cl)c1,inactive
9,Cn1cccc1CC(=O)N/N=C/C(Cl)=C/c1ccccc1,inactive
10,CSc1ccc2c(c1)C(N1CCN(C)CC1)Cc1ccccc1S2 (stereo not drawn),inactive
11,c1ccc2c(c1)Sc1ccccc1N2CC1CN2CCC1CC2 (stereo not drawn),inactive
12,O=C(CSc1nc2ccccc2o1)Nc1ccc(N2CCOCC2)cc1,inactive
13,O=C1CC(c2ccccc2)n2nc(NC(=O)c3ccccc3)nc2N1 (stereo not drawn),inactive
14,CCN(c1ccc(OCC(=O)OCC(=O)Nc2ccc(F)c(F)c2F)cc1)S(=O)(=O)c1ccccc1,inactive
15,O=C(Cc1n[nH]c(=O)c2ccccc12)OCC(=O)c1ccc2c(c1)OCCO2,inactive
16,CC1CCN(C(c2cc3cc4c(cc3[nH]c2=O)OCO4)c2nnnn2CC2CCCO2)CC1 (stereo not drawn),inactive
